# According to PubChem BioAssay AID1347041 (National Center for Advancing Translational Sciences (NCATS), 2019):
# Where “and” joins values, the source holds several entries; their conditions need not be identical. Equal entries are not always repeated. Screen size: about 480,000 compounds; about 740 (0.15%) were called active. Rule as the data show it: active = activity change below about -30%; inconclusive = mostly about -25% to -30%; inactive = weaker than that. What follows is part of a selection rich in actives, with near analogues and random picks from the rest. Some compounds were tested as several samples or in several runs, with calls that do not always agree.
# Molecular target: L-lactate dehydrogenase A chain (Homo sapiens) (UniProt P00338)
# Assay: qHTS assay for inhibitors of human lactate dehydrogenase;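 also: values are at about 110 or 230 µM; plate controls were DMSO wells for no effect and wells without enzyme for full effect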
# Settings: purified LDHA, NADH/diaphorase-resazurin fluorescence; stronger effect = lower value
# Excerpt: LDH is a key glycolytic enzyme that catalyzes the final step in the glycolytic pathway, reducing pyruvate to lactate and regenerating NAD+ equivalents necessary for continued glycolysis. LDHA has been linked to the carcinogenesis and malignancy in numerous forms of cancers and many other diseases. Consequently, both pharma and academia have invested in significant research efforts to identify small molecule therapeutics. Such attempts have been stalled or abandoned due to limited success in discovering potent and drug-like inhibitors that can be utilized to validate LDHA in vivo as a drug target, a necessary step toward advancing such a molecule towards the clinic Towards this goal we designed and performed a quantitative high-throughput screening (qHTS) campaign to discover novel compounds that are potent inhibitors of LDHA enzyme activity and cancer cell line growth.
# The assay was optimized to 1536-well plates. Briefly, 3 µL of human lactate dehydrogenase 5 (#A38558H, Meridian Life Science, Inc., Memphis, TN) in LDH assay buffer (200 mM Tris HCl pH 7.4, 100 microM EDTA and 0.01% Tween-20) was added to a black solid bottom 1536-well assay plate (Greiner Bio-One) using a BioRAPTR FRD dispenser (Beckman Coulter, Brea, CA). A 1536-well pintool dispenser outfitted with 20 nL pins (Wako Automation, San Diego, CA) was used to transfer 23 nL of DMSO-solubilized compound (both library and vehicle controls) to each 1536-well assay plate. Following compound transfer, 1 µL of substrate solution containing NADH and sodium pyruvate (Sigma-Aldrich, St. Louis, MO) in LDH assay buffer was dispensed via BioRAPTR FRD to initiate the reaction. Final concentrations in the 4 microL reaction volume were 2 nM LDHA enzyme, 0.06 mM NADH and 0.2 mM sodium pyruvate. Following a 5 minute incubation period at room temperature, 1 µL of detection reagent (C. kluyveri diaphorase (Sigma-Aldrich) and resazurin sodium salt (Sigma-Aldrich) in LDH assay buffer) was added to a total volume of 5 µL. Final concentrations of detection reagents were 0.133 mg/mL diaphorase and 37 µM resazurin. Plates were immediately transferred to a ViewLux microplate imager (PerkinElmer, Waltham, MA), and any resulting resorufin fluorescence was measured (ex540, em590 nm) at 0 and 20 minutes. Fluorescence was normalized using enzyme-free and DMSO-treated control wells on each plate.
row,SMILES,activity change
1,c1ccc(Oc2ccc(CNc3ncccn3)cn2)cc1,-10.1% (inactive)
2,CC(C)(C)n1nc(N)c2cc([N+](=O)[O-])ccc21,-0.323% (inactive)
3,Fc1ccc(-n2c(Cc3ccccc3)nnc2SCc2ccc(Br)cc2)cc1,11.5% (inactive)
4,CC(C)Cn1nc(C(=O)NCc2ccccc2F)c2ccccc2c1=O,8.3% (inactive)
5,CCc1nc2nc(C)cc(Nc3ccc(F)c(Cl)c3)n2n1,-6.31% (inactive)
6,Oc1ccc2ccccc2c1C=NCCc1ccccc1,43.7% (inactive)
7,O=C(COc1ccccc1C(=O)Nc1ccccc1)NC1CC1,2.72% (inactive)
8,CSc1ccc(Cl)c(C(=O)OCC(=O)N2CCNC2=O)c1,-5.09% (inactive)
9,COc1cccc(/C=N/NC(=O)c2[nH]nc3c2CCc2ccccc2-3)c1O,-78.6% (active)
10,CCOC(=O)/C=C/c1cc(C(=O)OCC)c(/C=C/C(=O)OCC)cc1C(=O)OCC,-12.2% (inactive)
11,COc1ccc(Nc2ccccc2)cc1,15% (inactive)
12,COc1ccc(-c2nn3c(-c4ccc(OC)cc4)nnc3c3ccccc23)cc1,-7.99% (inactive)
13,Cc1oc(-c2ccccc2)nc1CC(=O)N(C)CC(=O)Nc1cccc2ccccc12,-30.2% (active)
14,O=S(=O)(Cc1nnnn1-c1ccccc1)c1ccccc1,0.923% (inactive) and -41.4% (active)
15,O=C(Nc1ccc2c(c1)OCCCO2)c1ccccc1OCc1ccc(F)cc1,7.94% (inactive)
16,CCN(CC(=O)N(C)C)Cc1ccc(F)c2cccnc12,0.454% (inactive)
17,CC(N)c1cccc([N+](=O)[O-])c1 (centres undefined),8.12% (inactive)
18,O=C1C2C3C=CC(C3)C2C(=O)N1c1ccc(S(=O)(=O)Nc2nccs2)cc1 (centres undefined),-9.54% (inactive)
19,CC1CCN(C(=O)C(C)n2cnc3c2c(=O)n(C)c(=O)n3C)CC1 (centres undefined),1.51% (inactive)
20,CCc1nn2c(=O)cc(CN(CC)Cc3ccc(OCc4ccccc4)cc3)nc2s1,-24.3% (inactive)
21,Cc1ccsc1/C=N/n1c(=S)[nH]nc(C)c1=O,-32.7% (active)
22,O=C1CCCC2=C1C(c1ccc(C(=O)O)cc1)c1c([nH]n(-c3ccccc3)c1=O)N2 (centres undefined),14.2% (inactive)
23,CC1=C(C(=O)Nc2cccc(C)c2C)C(c2ccc(C)cc2)NC(=O)N1 (centres undefined),-9.14% (inactive)
24,CCN(CC)S(=O)(=O)c1ccc(C)c(NS(=O)(=O)c2cccc(C#N)c2)c1,-34.7% (active)

row,SMILES,activity change
1,O=C(COc1c(I)cc(Cl)c2cccnc12)N1CCCC1,-11.3% (inactive)
2,Cc1ccc(C)c(N2CCN(C(=O)CCS(=O)(=O)c3cccc4nsnc34)CC2)c1,0.345% (inactive)
3,O=C(CCC1NC(=O)c2ccccc2NC1=O)NC1CCCC1 (centres undefined),-4.57% (inactive)
4,Cc1cc(Nc2ccccc2)n2nc(Cc3ccc(Cl)cc3)nc2n1,-32.3% (active)
5,O=C(NCc1ccco1)NNc1nc2c(-c3ccccc3)nnn2c2ccccc12,0.688% (inactive)
6,O=C(c1n[nH]c(=O)c2ccccc12)N1CCN(S(=O)(=O)c2ccccc2F)CC1,12.5% (inactive)
7,Cc1cc(-c2nc3ncccc3o2)ccc1NC(=O)CC12CC3CC(CC(C3)C1)C2,-0.587% (inactive)
8,COc1ccc(-c2cc(C(=O)O)c3cc(C)ccc3n2)cc1OC,6.4% (inactive)
9,CCN(CC)S(=O)(=O)c1ccc(C)c(NC(=O)COc2ccc(Br)cc2Cl)c1,-4.43% (inactive)
10,COc1cc(Cl)c(C)cc1NC(=O)C(C)N1CCN(CCc2ccccc2)CC1 (centres undefined),-11.8% (inactive)
11,Cc1ccccc1NC(=O)Cc1nnc(SCC(=O)c2ccc(C#N)cc2)n1C,2.1% (inactive)
12,NC(N)=Nc1ccc(F)cc1,0.928% (inactive)
13,Cc1ccc(-c2nc(CS(=O)CC(=O)Nc3ccc(C)c(C)c3)cs2)cc1 (centres undefined),0.528% (inactive)
14,Cc1cc(C)c(S(=O)(=O)c2ccccc2)c(OC(=O)c2c(F)cccc2Cl)n1,-58% (active)
15,CCCn1nc(C(=O)N(C)Cc2ccc(OCC)cc2)c2ccccc2c1=O,-4.2% (inactive)
16,COc1ccc(CNS(=O)(=O)c2ccc(-c3ccc(=O)[nH]n3)s2)cc1,-1.99% (inactive)
17,CC1=C/C(=N\NC(N)=S)C(C)C1 (centres undefined),1.95% (inactive)
18,COc1ccc(OC)c(C2C(C#N)=C(N)Oc3cc(O)ccc32)c1 (centres undefined),6.17% (inactive)
19,CCOC(=O)c1c(C)[nH]c(C(=O)COc2cc(Cl)ccc2Cl)c1C,-3.64% (inactive)
20,COc1cccc2cc(C(=O)N3CCN(c4cccc(C(F)(F)F)c4)CC3)c(=O)oc12,3.43% (inactive)
21,Cn1c(/C(C#N)=C2/CCCCCN2)nc2ccccc21,1.28% (inactive)
22,O=C(NCc1nc(-c2ccc(Cl)cc2)no1)c1cc2ccccc2o1,0.842% (inactive)
23,O=C(OCc1ncc(-c2ccccc2)o1)c1c(F)cccc1Cl,-4% (inactive)
24,CCOC(=O)C(NC(=O)c1ccccc1)C(F)(F)F (centres undefined),-5.84% (inactive)

row,SMILES,activity change
1,COc1ccc(-c2nc(=N)sn2-c2ccccc2)cc1,-63.7% (active)
2,CCN(CC)C(=O)c1ccc(CSC(F)F)o1,-3.64% (inactive)
3,CC(OC(=O)c1cccc(-n2cnnn2)c1)C(=O)Nc1ccc(N2CCOCC2)cc1 (centres undefined),6.53% (inactive)
4,Cc1ccc2oc(C(=O)Nc3ccccc3F)cc(=O)c2c1,7.9% (inactive)
5,CCOc1ccccc1NC(=O)Cc1c(C)[nH]n(-c2nc(-c3ccccc3)cs2)c1=O,-42.8% (active)
6,CCCn1c(N)c(-c2csc(Nc3ccc(F)cc3)n2)c(=O)n(C)c1=O,2.91% (inactive)
7,O=C(COc1ccccc1F)Nc1ccc(C(=O)OCc2cc(=O)n3nc(C4CC4)sc3n2)cc1,0.0167% (inactive)
8,CC(=O)[C@@H]1SC(N)=C(C#N)[C@H]1c1cccs1,12.5% (inactive)
9,Cc1cc(C)c(/C=N/NC(=O)c2ccccc2)c(C)c1,4.2% (inactive)
10,Cc1[nH]n(-c2nc(-c3ccccc3)cs2)c(=O)c1CC(=O)Nc1cccc(Cl)c1,-4.25% (inactive)
11,COc1ccccc1OCCCCCCN1CCN(C)CC1,-2.1% (inactive)
12,Cc1cccc(N2CCN(Cc3ncc(-c4ccc(Cl)cc4)o3)CC2)c1,6.83% (inactive)
13,C=CC(=O)OCCOCCOCCOCCOC(=O)C=C,-3.09% (inactive)
14,CC(C)(C)c1ccc(/C=N/NC(=O)c2ccccc2)cc1,12.2% (inactive)
15,CC(=O)NC(Cc1c[nH]c2ccccc12)C(=O)N1CCC1 (centres undefined),-6.31% (inactive)
16,O=C(/C=C/c1cccc(Br)c1)c1ccc(O)c(CCCl)c1,0.183% (inactive)
17,CC(=O)Nc1ccc(S(=O)(=O)NC2(C(F)(F)F)C(=O)Nc3c2c(=O)[nH]c(=O)n3Cc2ccccc2)cc1 (centres undefined),-3.74% (inactive)
18,CC(C)CC(NC(=O)C(c1ccccc1)c1ccccc1)c1ccccc1 (centres undefined),-5.71% (inactive)
19,CCN(CC(=O)NCc1cccs1)C(=O)c1cccc(S(=O)(=O)N(C)c2ccc(C)cc2)c1,2.57% (inactive)
20,Cc1ccc(OCC(=O)OCc2cc(=O)n3nc(C4CC4)sc3n2)cc1,-4.61% (inactive)
21,Cc1n[nH]c(=O)nc1N/N=C/c1cccs1,10.4% (inactive)
22,Cc1ccc(NC(=O)C(Sc2nnnn2C2CCCC2)c2ccccc2)cc1 (centres undefined),11.6% (inactive)
23,O=[N+]([O-])c1cc(S(=O)(=O)Nc2cccc(Cl)c2)ccc1N=Nc1c(O)[nH]c2ccccc12,-42.1% (active)
24,c1ccc(-c2nc(-c3ccc4c(c3)OCCCO4)cs2)nc1,5.7% (inactive)

row,SMILES,activity change
1,O=[N+]([O-])c1cc(S(=O)(=O)Nc2ccccc2NS(=O)(=O)c2cccs2)ccc1Cl,13.9% (inactive)
2,COc1ccc(-c2c(C)c3cc(OS(=O)(=O)c4ccc(F)cc4)ccc3oc2=O)cc1OC,1.58% (inactive)
3,CC(NC(=O)c1nccnc1N)c1ccco1 (centres undefined),-5.25% (inactive)
4,Cc1ccc(S(=O)(=O)N2CCN(C(=O)Cc3sc(C)nc3-c3ccc(F)cc3)CC2)c(C)c1,1.74% (inactive) and -33% (active)
5,O=C(CCn1ccccc1=O)Nc1ccc(Cl)cc1Cl,11.9% (inactive)
6,c1coc(CNc2ccc3c(c2)ncn3C2CCCCC2)c1,13.3% (inactive)
7,Cc1cc(C)cc(Nc2nc3ccccc3nc2NS(=O)(=O)c2ccccc2)c1,-9.61% (inactive)
8,O=c1[nH]c(=O)n(Cc2ccco2)c2c1C(C(F)(F)F)(C(F)(F)F)N=C(c1ccco1)N2,-12.6% (inactive)
9,Clc1cc(Cl)c(N/N=C/c2ccc(Br)cc2)c(Cl)c1,1.46% (inactive)
10,CC(C)(C)c1ccc(-c2nnc(SCC(=O)NC(=O)NC3CCCC3)n2Cc2ccco2)cc1,9.16% (inactive)
11,Cc1ccc(CN2C(=O)SC(Nc3ccccc3)C2=O)cc1 (centres undefined),-3.19% (inactive)
12,Cc1nc2cc(NC(C)C(=O)Nc3ccccc3Cl)ccc2o1 (centres undefined),-7.75% (inactive)
13,CC(=O)c1c(C)[nH]c(C)c1C,-0.832% (inactive)
14,Cc1ccccc1CC(=O)Nc1ccc(N2CCOCC2)c(Cl)c1,-4.8% (inactive)
15,Cc1[nH]c2ccccc2c1C(=O)C(C)Sc1ccc2c(c1)OCCCO2 (centres undefined),7.43% (inactive)
16,Cc1nc(-c2ccc(F)cc2)c(CC(=O)Nc2cc(S(=O)(=O)N3CCCCC3)ccc2C)s1,-0.452% (inactive)
17,Cn1ccnc1Sc1nc2c(c(=O)n(C)c(=O)n2C)n1Cc1ccc(F)cc1,1.87% (inactive)
18,CN(C(=O)c1cnc(N2CCOCC2)c2ccccc12)C1CCCCC1,3.81% (inactive)
19,CC(C)(C)C(=O)N1CCC(C(=O)N2CCC(c3nc4ccccc4o3)CC2)CC1,0.769% (inactive)
20,CCN(CC)CCNC(=O)c1ccc2nc(C)c(C)nc2c1,1.31% (inactive)
21,Cc1ccccc1CSc1nc(=O)c2c(n1C)NC(=O)CC2c1ccc(OCC(N)=O)cc1 (centres undefined),2.91% (inactive)
22,Cc1ccc(NC(=O)CN(C)C(=O)c2nc(-c3ccccc3)oc2C)cc1,-4.78% (inactive)
